Screens: PubChem BioAssay, several laboratories
eIF4H inh – inhibitors of RNA binding by human eIF4H; Q15056; 290,000 compounds, 0.94% hits; eIF4H fluorescence polarization binding assay; inhibition, % at 35 µM;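 note: calls also rest on retests at 20 µM and on dose response follow-up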
MLLE-PAM2 inh – blocks PAM2 peptide binding to the PABP1 MLLE domain; inhibition, % at 20 µM; GST-MLLE / FITC-PAM2 fluorescence polarization; 360,000 compounds, 0.36% hits; P11940; AID 588489; in the data active = inhibition above about 35%, passing the limit was not always enough;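 note: plate controls were DMSO wells with GST-MLLE for no effect and wells lacking GST-MLLE protein for full effect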
EBV gp42 inh – inhibitors of Epstein-Barr virus glycoprotein 42; Q1HVG2; Fluorescence polarization binding assay, mP read-out; inhibition, % (tested at 21.74 µM); 220,000 compounds, 0.42% hits; AID 1085; in the data active = inhibition above about 50%
eIF4E 4G PPI – eIF4E/eIF4G interaction inhibition in translation initiation | P63073+Q04637 | TR-FRET eIF4E-eIF4GI(517-606) binding, 2 h | inhibition, % at 21.7 µM | 220,000 compounds, 0.37% hits | AID 782;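 active = inhibition above about 30%, limit read from the data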;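 note: 0% = full FRET control wells and 100% = background wells lacking eIF4GI fragment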
PABP polyA inh – PABP-poly(A) binding inhibition. P11940. PABP-poly(A) RNA binding, fluorescence polarization. calls only at 35 µM. 290,000 compounds, 1% hits. AID 2014;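 note: calls also rest on retests at 20 µM and on dose response follow-up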
* marks the source's active call; other numbers are inactive results; i = inactive; ? = inconclusive; . = no result given; + = active, no number; [ ] = remark or other dose. Sampled rows, rich in hits. Any-hit rate of the full collection: about 1.7%. Unless noted, the rule behind the calls is not given here.

SMILES	eIF4H inh	MLLE-PAM2 inh	EBV gp42 inh	eIF4E 4G PPI	PABP polyA inh
Nc1ccc(S(=O)(=O)Nc2nccs2)cc1N=Nc1ccccc1[N+](=O)[O-]	.	12	.	.	.
O=C(O)c1cccc(-n2cccc2/C=C\[N+](=O)[O-])c1	99	-53	-8	1	+
CCCNC(=O)COC(=O)c1cc(-c2ccc(OC)cc2)nc2ccccc12	0	1	-18	4	+
Cc1n[nH]c(=O)c2c(NC(=O)CSc3ccccc3Cl)oc(C)c12	.	25	.	.	.
O=c1c2c([N+](=O)[O-])cc([N+](=O)[O-])cc2sn1Cc1ccccc1	-1	33	.	.	i
O=C(NC(=S)Nc1ccccc1N1CCCCC1)c1ccco1	2	43*	-1	-1	i
Cc1cc(SCC(=O)NC(=O)NCc2ccco2)nc2ccccc12	-6	7	-12	2	i
Nc1nc2ccc(S(=O)(=O)N3CCCCC3)cc2s1	-5	42*	-21	-2	i
CC(=O)c1ccc(NC(=S)Nc2ccc(Br)c(Cl)c2)cc1	-10	44*	1	0	i
Clc1ccc(Cl)c(-c2nn3c(COc4ccccc4)nnc3s2)c1	0	21	-20	34*[fluorescence artefact?]	i
COc1ccc(NS(=O)(=O)c2cccc(NC(=O)CCC(=O)c3ccc(Cl)cc3)c2)cc1	+	-4	-9	3	i
O=C(NC(=S)Nc1ccc(NC(=O)c2ccco2)cc1)c1ccccc1	-7	19	-10	-3	i
O=C1CN(C(=O)COc2c(F)c(F)cc(F)c2F)c2ccccc2N1	4	-11	.	.	i
CC(OC(=O)c1c2c(nc3ccccc13)/C(=C\c1ccc3c(c1)OCO3)CCC2)C(=O)Nc1ccc(S(N)(=O)=O)cc1 (configuration not stated)	?	i	149*	8	i
COc1cc(NC(=O)C2C3CCC(O3)C2C(=O)O)cc(OC)c1 (configuration not stated)	6	-3	.	.	i
CC(=O)NCCN=C(C)c1sc2ccccc2c1O	0	35*	-24	-1	i
Cc1ccc2c(c1)N(CCC(=O)NCc1ccco1)C(=O)CO2	-7	-2	-4	-3	i
CCNC(=S)N/N=C/c1cn(Cc2ccccc2F)c2ccccc12	5	12	-11	2	i
COCc1cc(C)nc(OCC(=O)N/N=C/c2ccc(-c3cc([N+](=O)[O-])ccc3C)o2)c1C#N	2	4	1	-2	i
Nc1ccc(S(=O)(=O)c2cc(O)c3ccccc3c2O)cc1	.	37	.	.	.
O=c1c2ccccc2sn1-c1ccc(S(=O)(=O)N2CCCCC2)cc1	.	11	.	.	.
CSc1cccc(CN2CCCC(C(=O)Nc3cccc(-n4cccn4)c3)C2)c1 (configuration not stated)	2	6	.	.	i
CCCn1c(=C(C#N)C#N)s/c(=C2\C=Cc3ccccc3N2CC)c1=O	2	40*	53*	-2	i
Oc1ccccc1/C=C/c1noc(-c2ccccc2O)n1	3	12	-2	6	+
CCc1ccc(-c2cc(C(=O)NN3CCOCC3)c3ccccc3n2)cc1	0	0	10	8	i
SMILES	eIF4H inh	MLLE-PAM2 inh	EBV gp42 inh	eIF4E 4G PPI	PABP polyA inh
CC1(C)Cc2c(sc(NC(=O)c3ccco3)c2C#N)C(C)(C)N1	61*	.	.	.	+
CNC(=O)c1ccsc1NC(=O)c1sc2ccccc2c1Cl	54*	-22	1	6	+
COc1ccc(NS(=O)(=O)c2ccc(N3CCCC3)c(NC(=S)Nc3ccc(SC(F)F)cc3)c2)cc1	-12	40*	-4	-1	i
CSCCC1COC(c2cccs2)=N1 (configuration not stated)	0	0	-6	1	i
COc1ccc2c(c1)O[C@@H](c1ccc3c(c1)OCO3)[C@H](OC(=O)Nc1cc(OC)c(OC)c(OC)c1)C2=O	-12	.	1	5	i
O=C(CNCc1ccc(F)cc1)Nc1cc(S(=O)(=O)N2CCOCC2)ccc1Cl	.	4	.	.	.
O=[N+]([O-])c1ccc(/C=C/c2nc3ccc([N+](=O)[O-])cc3[nH]2)cc1	0	0	113*	-10	i
COC(=O)c1sc(NC(=O)c2ccco2)nc1C	-1	-1	-18	3	i
FC(F)(F)c1cc(C(F)(F)F)c2ccc(N3CCOCC3)nc2n1	4	0	.	.	i
CCCCn1c2ccc(F)cc2c2nnc(SCCN3CCOCC3)nc21	-7	45*	.	.	i
CC(C)(C)OC(=O)N1CCN(C(=O)c2[nH]cnc2C(=O)Nc2cccc(Cl)c2)CC1	.	5	.	.	.
NNC(=S)Nc1c(Br)cc(F)cc1Br	19	-1	-12	2	i
CCOc1ccc(/C=C/C(=O)Nc2ccccc2C(F)(F)F)cc1	+	2	-21	-2	+
CCCCCCCCC(c1nc2ccccc2[nH]1)N1CCN=C(c2ccccc2)C1=O (configuration not stated)	.	-13	.	.	.
CC(C)S(=O)(=O)C1=NSC2=NC(=O)/C(=C\c3ccc(-c4cccc(C(=O)O)c4)o3)C(=N)N21	62	-76	-64	1	+
CC1=C/C(=C/N(C)c2ccccc2)C(=O)S1	52*	39	6	23	+
CCn1cc(CN2CCCC(C(=O)Nc3cccc(-n4cccn4)c3)C2)cn1 (configuration not stated)	.	2	.	.	.
CCCC(C(=O)NCCC(C)C)N(Cc1ccccc1)C(=O)c1snc(C(N)=O)c1N (configuration not stated)	-2	4	.	.	i
Cn1c2ccc(F)cc2c2nnc(SCCN3CCOCC3)nc21	7	37	.	.	i
Cc1ccc2cc(C)c3nnc(SCc4ccc(C(=O)O)cc4)n3c2c1C	0	-67	-6	97*	i
O=c1[nH]c(CN2CCCCC2)ccc1O	.	45*	.	.	.
Cc1ccccc1C1CCCN(Cc2nc(CC3CC3)no2)C1 (configuration not stated)	-10	8	-12	2	i
COc1cc2[nH]c(=O)c(C(=O)NCc3ccccc3Cl)c(O)c2cc1OC	3	7	.	.	i
O=C(C=Cc1ccccc1)c1cccs1	.	0	.	.	.
Cc1oc2c(C)c(O)ccc2c(=O)c1N1C(=O)c2ccccc2C1=O	-8	-7	-11	16	i
SMILES	eIF4H inh	MLLE-PAM2 inh	EBV gp42 inh	eIF4E 4G PPI	PABP polyA inh
O=c1[nH]c2cc3c(cc2cc1CN(CCc1ccccc1)Cc1nnnn1CC1CCCO1)OCO3 (configuration not stated)	?	10	-13	8	+
O=P(NC1CCCCC1)(c1ccccc1)c1ccccc1	.	-11	.	.	.
O=C(CSc1ccccn1)N/N=C/c1cc([N+](=O)[O-])ccc1O	12	-3	-6	-13	i
Cc1ccc(C)c(N2CCN(C(=O)c3ccc4nc(-c5ccco5)c(-c5ccco5)nc4c3)CC2)c1	86*	26	-9	2	i
CCc1ccc(NC(=S)Nc2ccc3[nH]c(=O)[nH]c3c2)cc1	1.7*	22	-2	-1	+
O=C(Cc1cccs1)Nc1ccc(S(=O)(=O)Nc2ncccn2)cc1	61*	-32	-15	10	+
O=C(O)C1Cc2ccccc2CN1S(=O)(=O)/C=C/c1ccccc1 (configuration not stated)	-4	7	3	2	i
COC(=O)c1c(N)n(CCCN2CCOCC2)c2nc3ccccc3nc12	-2	13	-16	0	i
